Pf growth 96h = P. falciparum growth inhibition at 96 hours | P. falciparum luciferase reporter growth, 96 h | Potency, µM (series often up to 28.7 µM), usual class: inhibitors | hit rate 6.9% among 320,000
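P. falciparum expressing integrated firefly luciferase, in erythrocytes at 2% hematocrit, 0.05% parasitemia, incubated with compounds 96 h at 37 C, 5% CO2. Growth inhibition read as loss of luminescence; two-generation exposure targets delayed-death apicoplast inhibitors.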
Pf growth 48h = P. falciparum growth inhibition at 48 hours (one generation) | P. falciparum luciferase growth in erythrocytes, 48 h | Potency, µM (highest dose often 28.7 µM), usual class: inhibitors | hit rate 5.9% among 310,000 | AID 504832
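Erythrocytes infected with P. falciparum carrying an integrated firefly luciferase reporter (2% hematocrit, 0.1% parasitemia final) were exposed to compounds in RPMI 1640 with 0.5% Albumax at 37 C, 5% CO2. Growth inhibition was scored as reduced luminescence.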
CHX counter = counter-screen hit for Shiga toxin inhibitors, cycloheximide; cell reporter, cycloheximide protein synthesis inhibition counterscreen; max response, %; hit rate 12% among 300,000; AID 2314; in the data active means max response mostly above about 13%, no sharp cut-off; inactive means mostly below about 14%; further: read at 38.3 µM for the half of the compounds with a filed dose
Shiga toxin inh = Shiga toxin inhibition. hit rate 9.2% among 290,000. Vero cells, Shiga toxin protein synthesis inhibition reporter. AID 2315. inhibition, % at 38.7 µM; in the data active means inhibition mostly above about 28%, no sharp cut-off; inactive means mostly below about 43%
HCMV antiviral = human cytomegalovirus inhibition; HFF cells, HCMV-luciferase reporter, 72 h; stronger effect = lower value; activity change, negative = inhibition, % at 57.5 µM; hit rate 4.5% among 410,000; AID 1259415; in the data active means activity change below about -60%; inconclusive means no clear call, values can overlap the other calls; inactive means above about -39%
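HFF cells seeded 16 h at 37C, treated with compounds, infected with luciferase-reporter HCMV at MOI 1 PFU/cell; luciferase read at 72 h post infection, normalized to buffer-only and Salinomycin controls.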
Large screens that a line does not name were inactive. In the library only some 20% were active in any assay of this set; here they are far more common. Unless noted, the call rests on the fitted dose curve; in most records, active means well fitted inhibition curve with a large enough effect; inconclusive means small, poorly fitted or top-dose-only effect, or another doubt; inactive means no such curve, though single readings can be large or run the other way.

CC1CC(C)CN(CCCNC(=O)Cc2c(C(=O)O)n(C)c3ccccc23)C1 (configuration not stated)	none (no result: Pf growth 96h)
CCn1c(CSCc2ccccc2)n[nH]c1=S	Pf growth 96h inconclusive, HCMV antiviral -73.1
O/C(=C\c1nc2ccccc2nc1/C=C(\O)c1ccccc1)c1ccccc1	CHX counter 31.0, Shiga toxin inh 101.6 (no result: HCMV antiviral)
O=[N+]([O-])c1ccccc1S(=O)(=O)Nc1ccc2c(c1)OCCO2	none
CC(=O)c1ccc(NC(=O)CCc2c(C)nc3cc(-c4ccc(Cl)cc4)nn3c2C)cc1	none (no result: Pf growth 96h, Pf growth 48h, CHX counter, Shiga toxin inh)
CN(CC(=O)Nc1ccc(Cl)c(C(F)(F)F)c1)C(=O)CCNC(=O)c1ccco1	Pf growth 48h 10.4µM (no result: CHX counter, Shiga toxin inh)
O=C(CCCn1c(=S)[nH]c2cc3c(cc2c1=O)OCO3)NCCc1ccc(Cl)cc1	HCMV antiviral -74 (no result: Pf growth 96h, Pf growth 48h, CHX counter, Shiga toxin inh)
CC(=O)NC1C(=O)Nc2c1cccc2C(F)(F)F (configuration not stated)	none (no result: Pf growth 96h)
CN(CC(=O)Nc1c(Cl)cccc1Cl)CC(=O)N1CCc2ccccc21	none (no result: Pf growth 96h, Pf growth 48h, CHX counter, Shiga toxin inh)
N#CC1=C(N)Oc2cc(N)ccc2C1c1ccsc1 (configuration not stated)	Pf growth 96h 10.4µM
C/C(=N/NS(=O)(=O)c1ccc(C(C)(C)C)cc1)c1ccc2c(c1)OCO2	none
O=C(NCC(c1ccc2c(c1)OCO2)N1CCN(c2ccccc2)CC1)C(=O)Nc1ccc(F)cc1 (configuration not stated)	none (no result: Pf growth 96h, Pf growth 48h, CHX counter, Shiga toxin inh)
Cc1c(C(=O)N/N=C/C(C)C)[nH]c2ccc([N+](=O)[O-])cc12	HCMV antiviral -75.4
COc1ccc(/C(O)=C/c2nc3ccccc3n(-c3ccccc3)c2=O)cc1	none (no result: Pf growth 48h)
COCCNC(=O)/C(C#N)=C/C(C)=C/c1ccccc1	none
Cc1cc(C(=O)CN2CCCCC2)c(C)n1-c1ccc(F)cc1	CHX counter 36.8, Shiga toxin inh 56.4
CCCc1ccc(Oc2cc(Cl)nc(N)n2)cc1	Pf growth 96h inconclusive, CHX counter 16
COc1ccc(N(Cc2ccccc2)C(=O)c2ccccc2[N+](=O)[O-])cc1	none (no result: Pf growth 96h)
CCOC(=O)c1cnc(SCC(=O)c2ccc(C)cc2)nc1N	Pf growth 96h inconclusive
NC(Cc1ccc(C(F)(F)F)cc1)c1csc(NC(=O)Nc2ccccc2Oc2ccccc2)n1 (configuration not stated)	HCMV antiviral -102 (no result: Pf growth 96h, Pf growth 48h, CHX counter, Shiga toxin inh)
Cc1ccccc1N1CCN(c2ccc(NC(=O)C3CCCCC3C(=O)O)cc2)CC1 (configuration not stated)	none
CCN(CC)S(=O)(=O)c1ccc(C)c(NC(=O)CNCCN(C(C)C)C(C)C)c1	none
CC(C)c1ccc(NC(=O)COc2ccccc2)cc1	CHX counter 49, Shiga toxin inh 62
CCCCOc1ccc(C(=O)Nc2ccc3c(c2)OCO3)cc1	CHX counter 17.8
CCCOc1ccc(C(=O)Nc2ccc3c(c2)OCO3)cc1	CHX counter 48.9, Shiga toxin inh 121.8
O=C(COc1ccc2ccccc2c1)Nc1cccnc1Cl	none
O=c1oc2ccccc2nc1/C=C(\O)c1ccccc1	CHX counter 63.2, Shiga toxin inh 103.7
Cc1cccc(N2C(=O)CS(=O)(=O)C23C(=O)N(Cc2c(F)cccc2Cl)c2ccccc23)c1 (configuration not stated)	none (no result: Pf growth 96h, Pf growth 48h, CHX counter, Shiga toxin inh)
COc1cc(SC)ccc1C(=O)Nc1cccc(C2OCCCO2)c1	CHX counter 32, Shiga toxin inh 71
COc1cc2c(cc1OC)C(COc1ccc3c(C)cc(=O)oc3c1)N(C(=O)CC(C)C)CC2 (configuration not stated)	none (no result: Pf growth 96h, Pf growth 48h, CHX counter, Shiga toxin inh)
COc1ccc(OC)c(NC(=O)c2cccnc2Sc2cc(C)ccc2C)c1	Pf growth 96h inconclusive, Pf growth 48h 10µM
Cc1ccc(C2C(C#N)=C(N)Oc3cc(N)ccc32)cc1 (configuration not stated)	none
c1cc(CNC2C3CC4CC(C3)CC2C4)ccn1 (configuration not stated)	Pf growth 96h inconclusive
O=C(Nc1nccs1)c1c(O)c2cccc3c2n(c1=O)CCC3	HCMV antiviral -95
CC(=O)c1ccc(NCC2COc3ccccc3O2)c([N+](=O)[O-])c1 (configuration not stated)	CHX counter 31, Shiga toxin inh 57
Cc1n[nH]c(C)c1CCCCOc1ccccc1F	Pf growth 96h 2.1µM, HCMV antiviral inconclusive
CC(C)c1ccc(NC(=O)CSc2nnc(-c3ccccn3)n2C)cc1	HCMV antiviral inconclusive (no result: Pf growth 96h)
O=C(Nc1ccc(OCC(=O)N2CCOCC2)cc1)c1cncc(Br)c1	Pf growth 96h inconclusive, HCMV antiviral inconclusive
COc1ccc(C(=O)c2sc(NC(C)C)nc2N)cc1OC	Pf growth 96h inconclusive, HCMV antiviral inconclusive
CC(=O)c1ccc(NC(=O)CCc2nnc3ccc(N4CCCC4)nn23)cc1	CHX counter 31.5, Shiga toxin inh 50.2
O=C1OCCC1Sc1nc2ccccc2n1-c1ccccc1 (configuration not stated)	Pf growth 96h 12µM (no result: Pf growth 48h)
COc1cc(SC)ccc1C(=O)Nc1ccccc1C#N	CHX counter 37, Shiga toxin inh 91
COc1cccc(C2C(C#N)=C(N)OC3=C2C(=O)CC(c2ccco2)C3)c1OCc1ccc(F)cc1 (configuration not stated)	Pf growth 48h 6.6µM
O=C(CNC(=O)C1CCCCC1)OCC(=O)c1ccc(Br)cc1	CHX counter 41, Shiga toxin inh 56
O=C(COC(=O)C1C2CC3OC(=O)C1C3C2)Nc1ccccc1 (configuration not stated)	Pf growth 96h inconclusive, CHX counter 16
O=[N+]([O-])c1ccc2c(c1)[nH]c(=S)n2-c1ccccc1	none
COc1ccccc1C(C[N+](=O)[O-])c1c(N)n(C)c(=O)n(C)c1=O (configuration not stated)	Pf growth 96h inconclusive, Pf growth 48h inconclusive, HCMV antiviral -97.1
Cc1[nH]n(-c2cccc([N+](=O)[O-])c2)c(=O)c1-c1ccccc1	Pf growth 96h 13.1µM, Pf growth 48h inconclusive
O=[N+]([O-])c1ccc(C(O)CNC(=S)Nc2ccccc2)cc1 (configuration not stated)	Pf growth 96h inconclusive, Pf growth 48h inconclusive, HCMV antiviral inconclusive
CCn1cc(C(=O)O)c(=O)c2cc(F)c(N3CCN(C(=S)NC(=O)c4ccccc4Cl)CC3)cc21	Pf growth 96h inconclusive, Pf growth 48h 5.22µM
O=Cc1ccnc(-c2ccc(OC(=O)c3ccco3)cc2)n1	none
Cc1ccccc1-c1cc(C(=O)NCc2ccc3c(c2)OCO3)n(CC2CC(c3cccnc3)=NO2)n1 (configuration not stated)	Pf growth 96h 4.1µM, Pf growth 48h inconclusive, HCMV antiviral inconclusive (no result: CHX counter, Shiga toxin inh)

Screening data (PubChem)
